These results are taken from PubChem BioAssay AID602340 (Broad Institute, 2012).

The campaign covered roughly 330,000 compounds. About 2,600 (0.79%) were called active.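 How the source made its calls: active means mean ATP rescue above about 67%, or every replicate alone reaching that limit (limit read from the data, passing the limit was not always enough); inconclusive means no clear call, values can overlap the other calls; inactive means mean under the limit and some replicate under it.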 Shown is part of a subset that was picked to be rich in actives.

A short description of this test: suppressors of statin myotoxicity in C2C12 myotubes, primary screen, cell-based, single point, plate reader (AID 602340).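 Further: myotubes were challenged with 10 µM simvastatin during compound exposure.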 The following applies: C2C12 myotubes + simvastatin, ATP luminescence, 48 h; at 7.49 µM; active compounds read high; scaled: DMSO 0, geranylgeraniol control 100.
On to `COc1cccc(C(=O)Nc2ccc3c(c2)OC[C@H](C)N(C(C)=O)C[C@@H](C)[C@@H](OC)CN(C)C3=O)c1`, for which the rescue of ATP level was 5.61% (inactive).

`COc1ccc(S(=O)(=O)Nc2ccc3cn[nH]c3c2)cc1[N+](=O)[O-]`: the rescue of ATP level is 1.46% (inactive).

As for `CN1C(=O)c2cc(NS(C)(=O)=O)ccc2OC[C@@H]2O[C@@H](CC(=O)NCc3ccc(-c4ccccc4)cc3)CC[C@H]21`, the rescue of ATP level is 21.8% (inactive).

Turning to `CC(=O)N1[C@@H](CO)[C@H](c2ccccc2)[C@@H]1CN(C(=O)c1ccccc1)C(C)C`, the rescue of ATP level was 3.57% (inactive).

Consider `C[C@@H]1CN([C@@H](C)CO)C(=O)Cc2cc(NC(=O)CCCCCC(=O)Nc3ccccc3N)ccc2O[C@H]1CN(C)C(=O)Nc1ccc(C(F)(F)F)cc1`, for which the rescue of ATP level was -13.1% (inactive).

In the case of `Cc1cc(=O)n2c3c(cccc13)CCC2`, the rescue of ATP level is 0.243% (inactive).

With `CCOC(=O)c1c(NC(=O)CSc2nnc(CN3CCOCC3)n2C)sc2c1CCCC2`, the rescue of ATP level was -1.41% (inactive).

`C[C@@H]1CN([C@@H](C)CO)C(=O)c2cccc(NC(=O)Nc3ccc(F)cc3)c2O[C@H]1CN(C)C(=O)Nc1ccc(F)cc1`: the rescue of ATP level was 18.2% (inactive).

On to `N#Cc1ncc(C(F)(F)F)cc1Oc1cccnc1`, for which the rescue of ATP level is -4.63% (inactive).

For `C[C@@H]1CN([C@H](C)CO)C(=O)Cc2cc(NC(=O)Cn3cnnn3)ccc2O[C@H]1CN(C)Cc1ccc(Cl)c(Cl)c1`, the rescue of ATP level is 18.5% (inactive).

For `COc1ccc(NC(=O)N(C)C[C@H]2Oc3c(NC(=O)Nc4cccc5ccccc45)cccc3C(=O)N([C@H](C)CO)C[C@@H]2C)cc1`, the rescue of ATP level is 75.6% (active).

With `O=C(NCc1ccco1)c1ccc(Cn2c(=O)c3sccc3n(Cc3ccc(F)cc3)c2=O)cc1`, the rescue of ATP level is -13.7% (inactive).

For the molecule `C[C@@H]1CN([C@@H](C)CO)C(=O)Cc2cc(NS(=O)(=O)c3ccc(Cl)cc3)ccc2O[C@H]1CN(C)Cc1ccc(C(F)(F)F)cc1`, the rescue of ATP level was 96.2% (active).

In the case of `O=C(c1cc2cc(F)ccc2[nH]1)N1CCN(c2ccc(F)cc2)CC1`, the rescue of ATP level is 0.946% (inactive).

In the case of `Cc1ccnc(NC(=O)CCNS(=O)(=O)c2ccc(C)c(C)c2)c1`, the rescue of ATP level was 0.26% (inactive).

On to `CCn1c(SCCC(C)C)nnc1-c1c[nH]c2ccccc12`, for which the rescue of ATP level is -7.75% (inactive).

On to `Cc1nn(Cc2ccccc2Cl)c(C)c1NC(=O)Cn1nc([N+](=O)[O-])c(Cl)c1C`, for which the rescue of ATP level was 13.1% (inactive).

For `CCC1(CC)NC(=O)N(CC(=O)OCC(=O)Nc2ccc(C(F)(F)F)cc2)C1=O`, the rescue of ATP level was 115% (active).

`COCCn1c(CN(Cc2ccccc2)Cc2ccccc2)nc2c1c(=O)n(C)c(=O)n2C`: the rescue of ATP level is 30.5% (inactive).

For the molecule `COc1ccc(CN2C3CCCC2CC(NC(=O)c2cccc(F)c2)C3)cc1` (stereo unspecified), the rescue of ATP level is 9.21% (inactive).

On to `CCNC(=O)[C@H]1[C@H](CO)[C@H]2Cn3c(ccc(-c4ccc(OC)cc4)c3=O)[C@H]2N1Cc1ccccc1`, for which the rescue of ATP level is -6.11% (inactive).

Turning to `CO[C@@H]1CN(C)C(=O)c2ccc(NC(=O)c3ccc(F)cc3)cc2OC[C@H](C)NC[C@@H]1C`, the rescue of ATP level is -3.77% (inactive).

On to `Cc1ccc(S(=O)(=O)NCCC(=O)Nc2ccc(C)c(Cl)c2)cc1C`, for which the rescue of ATP level is 1.52% (inactive).

Turning to `O=C(CSc1nnc(-c2ccccc2O)o1)NC1CCCCC1`, the rescue of ATP level is -6.5% (inactive).

With `Cc1ccc(C(=O)N2CCCC2)c(F)c1F`, the rescue of ATP level is 16.3% (inactive).

On to `Cc1c(Cl)c([N+](=O)[O-])nn1Cc1ccc(C(=O)N/N=C\c2cc(Cl)ccc2O)o1`, for which the rescue of ATP level was 74.2% (active).

In the case of `C[C@@H]1CN([C@H](C)CO)C(=O)c2cc(-c3ccc(C(=O)N(C)C)cc3)cnc2O[C@H]1CN(C)C(=O)C1CC1`, the rescue of ATP level was 5.72% (inactive).

`CNC(=O)C[C@H]1CC[C@@H]2[C@H](COc3ccc(NC(=O)C(C)C)cc3C(=O)N2C)O1`: the rescue of ATP level is 5.79% (inactive).

Turning to `CC(=O)c1c(C)n(-c2ccc(C)cc2)c2ccc(O)cc12`, the rescue of ATP level is -0.235% (inactive).

Consider `COc1ccccc1-c1cn(CC[C@@H]2CC[C@@H](NC(=O)c3ccccc3F)[C@H](CO)O2)nn1`, for which the rescue of ATP level is 6.43% (inactive).

In the case of `O=S1(=O)CCN2C(=N1)SC1=C2CCN(Cc2ccccc2)C1`, the rescue of ATP level is 121% (active).

Consider `COc1ccc(/C(C)=N/NC(=O)c2ccc3nc[nH]c3c2)cc1`, for which the rescue of ATP level was -52.1% (inactive).

For the molecule `C[C@H]1CN([C@@H](C)CO)C(=O)c2cccc(NC(=O)Nc3ccc(C(F)(F)F)cc3)c2O[C@@H]1CN(C)Cc1ccccc1`, the rescue of ATP level is -12.1% (inactive).

As for `COc1ccc2[nH]c(=O)c(CNc3ccc(C)c(C)c3)cc2c1`, the rescue of ATP level was 100% (active).

As to `Cc1cc(C)cc(NS(=O)(=O)Cc2ccccc2)c1`, the rescue of ATP level was 1.96% (inactive).

With `COc1cccc(C(=O)Nc2ccc3c(c2)C(=O)N(C)[C@@H]2CC[C@H](CC(=O)NCC4CC4)O[C@@H]2CO3)c1`, the rescue of ATP level is 4.48% (inactive).

Consider `CS(=O)(=O)N1CCN(c2cccc(Cl)n2)CC1`, for which the rescue of ATP level is 109% (active).

With `CS(=O)(=O)c1ccc(C(=O)NNC(=O)c2cccs2)cc1`, the rescue of ATP level was 19.1% (inactive).

Turning to `CC=Cc1ccc2n(c1=O)C[C@@H]1[C@@H](CO)[C@H](C(=O)NCC)[C@H]2N1CCC(F)(F)F` (mixture of isomers), the rescue of ATP level was 12.8% (inactive).

In the case of `Cc1ccc(C(=O)NC23CC4CC(CC(C4)C2)C3)c(Cl)c1`, the rescue of ATP level was -14.4% (inactive).

For `CCC(=O)Nc1ccc(C(=O)Nc2cc(C)on2)cc1`, the rescue of ATP level was 84.9% (active).

Take `Cc1noc(C)c1NC(=O)Nc1ccc2c(c1)CC(=O)N([C@@H](C)CO)C[C@H](C)[C@@H](CN(C)C(=O)Nc1ccc3c(c1)OCO3)O2`: the rescue of ATP level is -8.55% (inactive).

On to `Cc1noc(C)c1NC(=O)N(C)C[C@H]1Oc2ccc(NC(=O)Cn3cnnn3)cc2CC(=O)N([C@H](C)CO)C[C@@H]1C`, for which the rescue of ATP level was 3.98% (inactive).

Regarding `CO[C@H]1CN(C)C(=O)c2ccc(NC(=O)c3ccccc3F)cc2OC[C@H](C)N(C(=O)c2ccccc2F)C[C@H]1C`, the rescue of ATP level is -0.874% (inactive).

For `C[C@H](CO)N1C[C@H](C)[C@@H](CN(C)Cc2cccc(F)c2)Oc2cc(C#CC3CC3)ccc2S1(=O)=O`, the rescue of ATP level is -17.1% (inactive).

As to `CCS(=O)(=O)Nc1ccc2c(c1)C(=O)N(C)[C@@H]1CC[C@@H](CC(=O)N3CCCCC3)O[C@H]1CO2`, the rescue of ATP level is -21.4% (inactive).
